An excerpt weighted towards active compounds, which were near 3.6% of everything screened.
mHTT CaM bind = disrupts binding of mutant huntingtin to calmodulin | P42858 | AlphaScreen His-mHTT/GST-CaM binding, luminescence | inhibition, % at 15 µM | 190,000 tested, 3.6% active | AID 1671202;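 also: 0% = both proteins with DMSO and 100% = one protein alone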
Pf apPOL block = Pf-apPOL DNA polymerase inhibition; Recombinant Pf-apPOL, molecular beacon fluorescence, 1.5 h; inhibition, % at 10 µM; 210,000 tested, 0.25% active
Active calls of the source: *; i = inactive; nt = no result shown. Rule as the data show it: active = inhibition above about 50%; inactive = the rest.

SMILES	mHTT CaM bind	Pf apPOL block
COc1ccc(OC)c(NC(=O)c2cc(S(=O)(=O)NCCc3ccccc3)ccc2F)c1	80*	0
COc1ccccc1C1C=C(c2ccc(Br)cc2)Nc2ncnn21 (stereo not given)	41	-8
N/C(CSc1nc(SC/C(N)=N\O)ns1)=N\O	i	nt
O=C(c1ccc(Cl)cc1)N1CCN(c2nc(CN3CCOCC3)cs2)CC1	14	-1
CC(/C=C1\SC(=O)N(c2ccc(O)cc2)C1=O)=C\c1ccccc1	60*	-4
CCC(=O)NC(c1ccc(C)cc1)c1cc([N+](=O)[O-])c2cccnc2c1O (stereo not given)	100*	-5
Cc1ccc(CNC(=O)N2CCC(CCOc3ccncc3)CC2)cc1	6	-2
Cn1c(SCc2ccc(Cl)cc2)nc(C(C)(C)C)cc1=O	-14	-3
CC(C)(C)[C@H]1CCC(=O)N([C@H](CSc2ccccc2)Cc2ccccc2)CC1	6	-6
Cc1ccc(NC(=O)CN2C(=O)CCCc3ccccc32)cc1Cl	6	0
NC(=O)c1ccc(NC(=O)CN2CCN(C3c4ccccc4-c4ccccc43)CC2)cc1	59*	2
COc1ccc(-c2nc(C)c3c(n2)N(Cc2ccco2)C(=O)CC3)cc1	6	25
Cc1ccc(C)c(S(=O)(=O)Nc2ccc3oc(=O)sc3c2)c1	24	73*
CC(=O)c1cccc(Nc2nc(-c3ccccn3)cs2)c1	86*	-11
Cc1ccc(N2C(=O)CSC2c2ccc(Cl)cc2)cc1 (stereo not given)	-7	6
O=C(NCCCc1ccccc1)c1ccc2c(c1)NC(=O)C1CCCCN21 (stereo not given)	-2	-4
O=C(Nc1ccc(S(=O)(=O)Nc2nccs2)cc1)C(Cl)Cl	7	-6
Cc1cc(F)ccc1NS(=O)(=O)c1cc2n(c1)CCCN(C)C2=O	2	-4
O=C(NC(Nc1cccc2cccnc12)C(Cl)(Cl)Cl)c1ccc(Br)cc1 (stereo not given)	3	-10
CC1=CC(=NC(=NS(=O)(=O)c2ccc(C)cc2)c2ccccc2)C(C)=CC1=O	59*	-1
Cn1c(=O)c(N2CCN(C(=O)COc3ccc(F)c(F)c3)CC2)nc2ccncc21	8	-3
Cc1ccccc1Nc1nccc(C2CCCN(C(=O)Cc3cccs3)C2)n1 (stereo not given)	10	-3
O=c1cc(-c2ccccc2Cl)oc2ccc([N+](=O)[O-])c(O)c12	5	-5
CC1(C)C2([N+](=O)[O-])CN3CC1([N+](=O)[O-])CN(C2)C3c1ccccc1Cl (stereo not given)	1	1
O=C(NCc1ccco1)N1CCC(n2c(-c3ccsc3)nc3cccnc32)C1 (stereo not given)	9	3
SMILES	mHTT CaM bind	Pf apPOL block
COc1ccc(C(C)NC(=O)c2cn3c(n2)CN(CC(C)C)CC3)cc1OC (stereo not given)	15	-2
Cc1ccc(NC(=O)CN(C)S(=O)(=O)c2ccc(Cl)cc2)cc1C	3	-5
O=C(CSc1nc2ccccc2[nH]1)c1ccc2c(c1)OCO2	8	-2
CCOc1ccc(NC(=O)C2CCCN(c3nnc4ccccn34)C2)cc1 (stereo not given)	5	-4
CCC1=NN(C(=O)COc2ccc(Cl)c(C)c2)C(O)(C(F)(F)F)C1 (stereo not given)	94*	-16
COc1cc(C=Nc2sc3c(c2C#N)CCCC3)ccc1OCC(=O)O	10	-4
N#CC1=C(N)Oc2n[nH]c(-c3ccc(Cl)c(Cl)c3)c2C1c1ccc(O)cc1 (stereo not given)	100*	-4
COc1ccc(NC(=O)C2(C)Oc3cccnc3N(C)C2=O)cc1Cl (stereo not given)	1	-2
Cc1cc(=O)oc(C)c1C(=O)NCCCN(CC(C)C)CC(C)C	-15	-16
C=CCc1ccccc1OCC(O)CN1CCN(c2ccc(F)cc2)CC1 (stereo not given)	75*	-13
COC(=O)Nc1ccc(S(=O)(=O)N2CCC(C(=O)Nc3cccc(OC)c3)CC2)cc1	11	-3
CC(=O)Nc1ccc(S(=O)(=O)Nc2ccc(S(=O)(=O)NC(C)(C)C)cc2)cc1	0	7
COc1ccc(N2CCN(CC(O)COc3ccc(Cl)cc3C)CC2)cc1 (stereo not given)	76*	-2
CCCCCc1cc(=O)oc2c(C(CCN3CCCCC3)c3ccc(OC)cc3)c(OC)cc(OC)c12 (stereo not given)	100*	-19
COc1cc(O)c(C(CC(=O)N2CCN(c3ccccc3)CC2)c2ccc3c(c2)OCO3)c(OC)c1 (stereo not given)	62*	0
O=C(Nc1ccc(OC(F)(F)F)cc1)OCc1nccn1Cc1ccc(Cl)cc1	nt	0
CCOc1ccc(CN2CCC(C(=O)NCCc3ccccc3)CC2)cc1	-1	8
N#CC1=C(N)Oc2n[nH]c(-c3ccccn3)c2C1c1ccc(O)cc1 (stereo not given)	80*	-2
